The full ranking holds about 8,300 sequences; the median of “log2 fold change of degron read counts, EGFP-low vs EGFP+ sorted cells (limma voom), compound-induced degradation” is about -1.1, and the highest 2% start at about 3.2. The sample as a whole holds a higher share of the highest values than the screen did.
T1: CRBN, Q96SW2
T1 chain: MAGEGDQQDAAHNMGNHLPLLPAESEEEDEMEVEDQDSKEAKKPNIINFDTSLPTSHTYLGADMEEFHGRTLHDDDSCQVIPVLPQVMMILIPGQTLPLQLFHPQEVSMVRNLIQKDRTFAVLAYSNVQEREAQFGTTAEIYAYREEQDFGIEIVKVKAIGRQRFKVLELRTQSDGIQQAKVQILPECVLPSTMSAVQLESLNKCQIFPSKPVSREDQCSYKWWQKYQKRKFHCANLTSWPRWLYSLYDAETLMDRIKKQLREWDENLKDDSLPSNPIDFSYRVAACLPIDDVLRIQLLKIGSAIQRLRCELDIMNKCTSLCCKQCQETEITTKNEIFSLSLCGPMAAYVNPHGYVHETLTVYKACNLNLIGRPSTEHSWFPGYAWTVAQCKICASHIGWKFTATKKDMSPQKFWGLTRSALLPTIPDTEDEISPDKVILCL


Biological target: T1, CRBN, Q96SW2
Experiment: log2 fold change of degron read counts, EGFP-low vs EGFP+ sorted cells (limma voom), compound-induced degradation; higher = more compound-induced degradation of the degron-EGFP fusion; degrons are variants of IKZF1/3 zinc finger 2; compound dose not given here
Details: Jurkat, 18 h
[1] = compound: compound 19 (5-tert-butyl-thalidomide)
[2] = compound: compound 22 (5-morpholino-thalidomide)
[3] = compound: compound 33 (diphenyl IMiD analogue)
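Note: pooled lentiviral library of zinc finger degron-EGFP fusions in mCherry-positive Jurkat cells, FACS-sorted after compound exposure, with degron abundance counted by next-generation sequencing.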

Sequence	log2 fold change of degron read counts [1]	log2 fold change of degron read counts [2]	log2 fold change of degron read counts [3]	log2 fold change of degron read counts (compound: thalidomide)
FECEICGHGFTQKGNLLRHIKL [46F_47E_49E_50I_52G_53H_54G_55F_67L_, Q9UKT9]	-3.39	-3.7	-2.59	-2.45
FTCEICGRLFTQKGNLLRHIKL [46F_47T_49E_50I_52G_53R_54L_55F_67L_, Q9UKT9]	-2.87	-2.3	-0.938	-0.343
LWCNQCGFPCTQKGNLLRHIKL [46L_47W_49N_50Q_52G_53F_54P_55C_67L_, Q9UKT9]	-0.74	-1.09	-1.33	-1.27
FYCPQCGAWFTQKGNLLRHIKL [46F_47Y_49P_50Q_52G_53A_54W_55F_67L_, Q9UKT9]	-0.595	-1.07	-0.405	-1.33
FECNVCGAHFTQKGNLLRHIKL [46F_47E_49N_50V_52G_53A_54H_55F_67L_, Q9UKT9]	-2.58	-2.72	-0.566	-0.594
FLCDVCGACFTQKGNLLRHIKL [46F_47L_49D_50V_52G_53A_54C_55F_67L_, Q9UKT9]	-1.03	-2.05	0.211	-0.875
FWCPICGREFTQKGNLLRHIKL [46F_47W_49P_50I_52G_53R_54E_55F_67L_, Q9UKT9]	0.147	-0.132	1.23	-0.495
FLCPVCGAGFTQKGNLLRHIKL [46F_47L_49P_50V_52G_53A_54G_55F_67L_, Q9UKT9]	1.38	0.0992	1.5	0.959
FKCPVCGATFTQKGNLLRHIKL [46F_47K_49P_50V_52G_53A_54T_55F_67L_, Q9UKT9]	-1.61	-2.57	-2.5	-0.961
FVCPVCGATFTQKGNLLRHIKL [46F_47V_49P_50V_52G_53A_54T_55F_67L_, Q9UKT9]	-1.12	1.27	1.62	2.01
FWCPVCGATFTQKGNLLRHIKL [46F_47W_49P_50V_52G_53A_54T_55F_67L_, Q9UKT9]	2.12	3.45	1.55	0.523
FCCPVCGATFTQKGNLLRHIKL [46F_47C_49P_50V_52G_53A_54T_55F_67L_, Q9UKT9]	1.17	1.86	2.81	2.11
FMCPVCGATFTQKGNLLRHIKL [46F_47M_49P_50V_52G_53A_54T_55F_67L_, Q9UKT9]	-1.09	0.0816	1.9	1.06
FNCPVCGATFTQKGNLLRHIKL [46F_47N_49P_50V_52G_53A_54T_55F_67L_, Q9UKT9]	1.23	-0.0199	1.21	0.0692
FQCPVCGATFTQKGNLLRHIKL [46F_47Q_49P_50V_52G_53A_54T_55F_67L_, Q9UKT9]	0.396	2.89	2.57	3.79
FGCPVCGATFTQKGNLLRHIKL [46F_47G_49P_50V_52G_53A_54T_55F_67L_, Q9UKT9]	3.66	2.4	2.06	1.12
FFCPVCGATFTQKGNLLRHIKL [46F_47F_49P_50V_52G_53A_54T_55F_67L_, Q9UKT9]	2.59	3.54	1.59	1.17
FDCPVCGATFTQKGNLLRHIKL [46F_47D_49P_50V_52G_53A_54T_55F_67L_, Q9UKT9]	1.07	-0.459	0.762	1.24
FLCPVCGATFTQKGNLLRHIKL [46F_47L_49P_50V_52G_53A_54T_55F_67L_, Q9UKT9]	-1.39	-1.44	0.984	1.09
FECPVCGATFTQKGNLLRHIKL [46F_47E_49P_50V_52G_53A_54T_55F_67L_, Q9UKT9]	-0.45	-0.774	1.74	2.82
FRCNQCGHPFTQKGNLLRHIKL [46F_47R_49N_50Q_52G_53H_54P_55F_67L_, Q9UKT9]	-1.26	-1.57	-1.18	-0.69
FWCPICGRRFTQKGNLLRHIKL [46F_47W_49P_50I_52G_53R_54R_55F_67L_, Q9UKT9]	-0.549	1.78	-0.519	-0.365
FDCNQCGRPFTQKGNLLRHIKL [46F_47D_49N_50Q_52G_53R_54P_55F_67L_, Q9UKT9]	-2.11	-2.72	-2.47	-2.01
FTCEVCGAKFTQKGNLLRHIKL [46F_47T_49E_50V_52G_53A_54K_55F_67L_, Q9UKT9]	0.575	1.8	-0.259	2.77
FVCPICGHVFTQKGNLLRHIKL [46F_47V_49P_50I_52G_53H_54V_55F_67L_, Q9UKT9]	-1.93	-1.85	-1.17	-0.831
FFCNQCGHRFTQKGNLLRHIKL [46F_47F_49N_50Q_52G_53H_54R_55F_67L_, Q9UKT9]	-1.77	-1.83	-1.97	-1.98
FTCSVCGHMFTQKGNLLRHIKL [46F_47T_49S_50V_52G_53H_54M_55F_67L_, Q9UKT9]	-2.72	-3.24	-2.66	-2.24
FYCPVCGATFTQKGNLLRHIKL [46F_47Y_49P_50V_52G_53A_54T_55F_67L_, Q9UKT9]	2.81	3.38	2.28	1.02
FACPVCGATFTQKGNLLRHIKL [46F_47A_49P_50V_52G_53A_54T_55F_67L_, Q9UKT9]	3.23	1.68	1.17	0.555
FHCPVCGATFTQKGNLLRHIKL [46F_47H_49P_50V_52G_53A_54T_55F_67L_, Q9UKT9]	1.14	1.21	1.72	-0.00776

Source: the supplement of paper PMC12645437, “Orthogonal IMiD-Degron Pairs Induce Selective Protein Degradation in Cells” (ACS Chemical Biology, 2025)
